PubChem BioAssay AID463212 (Sanford-Burnham Center for Chemical Genomics, 2010)
The campaign covered roughly 330,000 compounds. About 4,400 (1.3%) were called active. This is one part of a sample in which actives are shown more often than they occur. A number with no mark means an inactive call.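 Rule for the calls: active = growth inhibition of the mutant yeast at or above 50%; inactive = the rest.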

assay: growth inhibitors of tim23-1 mutant yeast, primary screen, luminescence, uHTS (AID 463212);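 note: temperature-sensitive mutant grown at 25 °C; plate controls were DMSO-treated mutant yeast for no effect and medium wells lacking yeast for full effect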; details: S. cerevisiae tim23-1 growth, BacTiter-Glo luminescence, 24 h; at 20 µM; hits give high values

Structure (SMILES)	inhibition
COc1cccc(C2=CC(=O)C[C@H](c3ccc(OC)c(OC)c3)C2)c1	29%
Cc1cc(C)cc(NC(=O)N2CCCCCCC2)c1	27.5%
COc1ccc(-c2onc(C)c2-c2ccc3c(c2)OCCO3)c(O)c1	28.1%
COc1ccc2c(c1)C(NS(=O)(=O)OCC(Cl)(Cl)Cl)CCC2 (stereo unspecified)	55.4% (active)
CC1=C(C(=O)OCC2CCCCC2)C(c2ccc(F)cc2)NC(=O)N1 (stereo unspecified)	23.5%
Cc1ccc(NN=C2C(=O)OC(C)(C)OC2=O)c(C)c1	-2.58%
Oc1ccccc1CNc1ncc(Br)cc1Br	45.5%
Cn1nc(C(F)(F)F)cc1C(=O)O	-3.37%
CCN(CC)C(=O)c1nc[nH]c1C(=O)N(C)Cc1ccccc1	8.93%
O=C(Nc1ccccc1)c1nnsc1S(=O)(=O)c1ccc(Cl)cc1	59.8% (active)
COc1ccc(CNC(=O)/C(C#N)=C/c2cccc(OC)c2OC)cc1	71.3% (active)
COc1ccc(Cn2c(=S)[nH]c3cc(C(=O)NCCCN4CCOCC4)ccc3c2=O)cc1	18%
COc1ccc(C/C(N)=N/OC(=O)c2ccco2)cc1OC	2.63%
CCCCOc1ccc(C(=O)NCC(=O)OCC(=O)c2c(N)n(C)c(=O)n(C)c2=O)cc1	7.23%
CCCCC(CC)CNC(=O)CCCCn1c(=O)[nH]c2ccsc2c1=O (stereo unspecified)	-5.06%
COc1ccc(NC(=O)C2=C(C)NC(=O)NC2c2ccccc2[N+](=O)[O-])cc1 (stereo unspecified)	1.02%
O=C(N[C@@H]1C/C=C\C[C@@H](CC(=O)N(CCO)Cc2ccccc2)C(=O)N[C@H](Cc2ccccc2)COC1=O)OCC1c2ccccc2-c2ccccc21	22.7%
CSc1ccccc1NC(=O)c1cc(C2CC2)on1	15.5%
COC(=O)c1sccc1NC(=O)COc1ccc(Cl)cc1	6.02%
CC(CC(=O)N1CCN(S(=O)(=O)c2ccccc2)CC1)n1cncn1 (stereo unspecified)	7.53%
CC1=NN(C(=O)c2ccc(Br)cc2)C(O)(c2ccccc2)C1 (stereo unspecified)	29.5%

Structure (SMILES)	inhibition
CCCCn1c(=S)[nH]c2ccccc2c1=O	43.6%
COc1ccc(CNC(=O)CCn2cccc2)cc1	6.47%
CCCc1cc(=O)[nH]c(SCC(=O)N2C(C)CCCC2C)n1 (stereo unspecified)	0.431%
COc1ccc(Nc2nc(N)nc(CSC(=S)N3CCC(C)CC3)n2)cc1	50%
N#CC(Cc1cc2ccccc2n1S(=O)(=O)c1ccccc1)OCc1ccccc1 (stereo unspecified)	30.3%
CCC(C)c1ccc(NC(=O)COC(=O)C2CCCC2)cc1 (stereo unspecified)	56.9% (active)
COCCNC(=O)CN1C(=O)CSc2ncccc21	11.6%
S=C(NNC(=S)NC1CC2CCC1C2)NC1CC2C=CC1C2 (stereo unspecified)	13.8%
CCCNC(=O)Nc1ccccc1C(=O)Nc1ccc(OC)cc1	11%
CCOc1cc(-c2nc3cc(C)ccn3c2NCC2CCCO2)ccc1O (stereo unspecified)	18.9%
COc1cccc(-c2nnc(NC(=O)c3ccc(S(=O)(=O)N(CC(C)C)CC(C)C)cc3)o2)c1	11.6%
CN(CC(=O)Nc1ccc(F)cc1)C(=O)c1ccc(-c2ccc(Cl)cc2)o1	36.9%
Cc1ccc2nc(N3CCN(C(=O)c4ccco4)CC3)sc2c1	26.4%
Cc1cc(Nc2ccccc2)n(C(=O)c2ccc(N)cc2)n1	57.6% (active)
S=C(Nc1ccc(Br)cc1)NC1CCN(Cc2ccccc2)CC1	3.13%
Oc1ccc(C2Nc3cccc4cccc(c34)N2)cc1	23.4%
COc1ccc(C(=O)O)cc1S(=O)(=O)NCc1cccnc1	-0.937%
Cc1ccc(CS(=O)(=O)c2ncc(Cl)c(C(=O)Nc3nnc(C)s3)n2)cc1	18.2%
Cc1ccnc(NC(=O)CCC(=O)N(CC(=O)NCCc2ccccc2)Cc2cccs2)c1	6.97%
COC(C/C=C/C(=O)[C@@H](C)OCc1ccccc1)OC	56.2% (active)
